Assay results as given in PubChem BioAssay AID1531 (NMMLSC, 2009).
Among all 290,000 compounds or so, about 3,300 (1.1%) were called active. Rule as the data show it: active = binding response below about 67% or above about 130%; inconclusive = no clear call, values can overlap the other calls; inactive = in between. The full list was thinned out, with actives kept by preference.

biological target: Mitogen-activated protein kinase kinase kinase 2 (Homo sapiens) (UniProt Q9Y2U5); experiment: modulators of MEK5 binding to wildtype MEKK2, primary screen, biochemical, multiplex bead flow cytometry, Alexa488-MEK5 (AID 1531); details: Alexa488-MEK5 binding to MEKK2 WT, at 10 µM, actives lie on both sides

Binding response (% of control), active:
CC(=O)Nc1ccc(S(=O)(=O)Nc2nccc(/C=C/c3ccccc3F)n2)cc1 -6%
Cc1c(C)n(Cc2ccc(Cl)cc2)c2ccc(C(=O)NCCCN3CCOCC3)cc12 138%
CCOc1ccc2nc(N(CCCN(C)C)C(=O)c3ccc(C(=O)c4ccccc4)cc3)sc2c1 155%
COc1ccc(N2CCN(C(=S)Nc3ccc(S(N)(=O)=O)cc3)CC2)cc1 -9%
Cc1c(NC(=O)CSc2nnnn2-c2ccc(C(=O)O)cc2)c(=O)n(-c2ccccc2)n1C -12%
Cc1ccc(OCC(O)CN2CCN(CC(O)COc3ccc(C)cc3Cl)CC2)c(Cl)c1 (configuration not stated) 134%
CCN(CC)C(=O)CC(c1ccc2c(c1)OCO2)c1c(OC)cc(OC)c2c(-c3ccccc3)cc(=O)oc12 (configuration not stated) 143%
CCc1ccc(-c2cc3c(=O)n(CC(=O)NCCCN4CCN(Cc5ccccc5)CC4)nc(C)n3n2)cc1 141%
C=CCN1C=C2C(=O)C(C)(OC(=O)CCc3ccccc3)C(=O)C=C2C=C1c1ccc(C#N)cc1 (configuration not stated) 142%
CCOc1nnc(C)c2c(C)n(-c3cccc(Cl)c3)nc12 72% [inhibitor]
CCC1CCCCN1CCCNC(=O)c1cc2c(Cl)nc3ccccc3c2s1 (configuration not stated) 173%
COc1cc(-c2nc(-c3ccncc3)no2)cc(OC)c1OC -3% [inhibitor]

Binding response (% of control), inactive:
CS(=O)(=O)Nc1cccc(C2=NN(C(=O)c3cccc(F)c3)C(c3cccs3)C2)c1 (configuration not stated) 102%
Cc1cccc(N(C(=O)c2sc(C)nc2C)C(C(=O)NCC2CCCO2)c2ccccc2)c1 (configuration not stated) 106%
O=C(O)c1cc(S(=O)(=O)N(Cc2ccccc2)c2cccc(C(F)(F)F)c2)ccc1Cl 108%
COC(=O)c1ccccc1NC(=O)C1CCN(C(=O)N2CCOc3ccccc32)CC1 103%
COc1ccc(Oc2cn[nH]c2-c2ccc(OC)cc2O)cc1 98%
COc1ccc(Cn2c(-c3ccc(Cl)cc3)c[n+]3ccccc23)cc1 112%
CC(Oc1cccc(Cl)c1)C(=O)NC1CC(C)(C)NC(C)(C)C1 (configuration not stated) 107%
CSc1ccc(/C=N/N2CCN(Cc3ccccc3Cl)CC2)cc1 99%
Cc1cc(C)cc(C(=O)NCCN2CCOCC2)c1 109%
CCCn1c(C)cc(/C=C(\C#N)C(=O)OCC(=O)Nc2cc(OC)c(OC)c(OC)c2)c1C 106%
NS(=O)(=O)c1cccc(NC(=O)CN2CCCc3ccccc32)c1 99%
COc1cccc(NC(=O)N2C3CCCC2CC(NC(C)=O)C3)c1 (configuration not stated) 109%
COc1ccc(C)cc1Nc1n[n+](-c2ccccc2)c(-c2cccc(Cl)c2Cl)s1 120%
Cn1cc(CCC(=O)NC2CC2)c2ccccc21 96%
Cn1c(SCC(=O)N2CCCC2)nnc1-c1ccc2c(c1)OCO2 105%
O=C(CN1CCc2ccccc21)NC(c1ccccc1)c1ccccc1 95%
COc1ccccc1NC(=S)N1CCN(C(c2ccccc2)c2ccccc2)CC1 98%
CCOC(=O)c1ccc(NC(=O)c2c(N)n(C)c(=O)[nH]c2=O)cc1 98%
Cc1cc(C)n(CC(O)COc2ccc(C(C)(C)C)cc2)n1 (configuration not stated) 107%
CCCCC1(C(=O)OCC)NC(c2ccc(O)cc2)C2C(=O)N(c3ccccc3)C(=O)C21 (configuration not stated) 99%
C=CCNc1nc(N)c([N+](=O)[O-])c(NC2CCCCC2)n1 100%
Cc1ccc(S(=O)(=O)N(C)CC(=O)NCCc2c[nH]c3ccccc23)cc1 107%
CC1CC(C)CN(S(=O)(=O)c2cccc3nonc23)C1 (configuration not stated) 109%
Cc1ccc(CSCC2Nc3ccc(C(=O)N4CCN(c5ccc(F)cc5)CC4)cc3NC2=O)cc1 (configuration not stated) 94%
CC1CN(S(=O)(=O)c2cccc(C(F)(F)F)c2)CN1C(=O)N1CCOCC1 (configuration not stated) 95%
Cc1c(C(=O)N2CCN(c3ccc(F)cc3)CC2)oc2c1C(=O)CCC2 104%
COc1ccc(S(=O)(=O)NC(C)C(=O)NCc2ccncc2)cc1Cl (configuration not stated) 98%
O=C1C(Cc2ccc(O)cc2)NC(=S)N1Cc1ccccc1 (configuration not stated) 97%
COc1ccc(C(=O)Nc2ccnn2C2CCN(Cc3ccncc3)CC2)cc1 101%
O=C(CC1SCCNC1=O)Nc1ccc(Cl)cc1 (configuration not stated) 87%
CCOc1ccc(N/C=C/C(=O)c2ccccc2)cc1 109%
O=C(CCl)NNc1nc(-c2ccccc2)c2cc(Cl)ccc2n1 102%
Cc1cccc(NC(=O)c2cccc(C(F)(F)F)c2)c1 91%
Cc1ccc(S(=O)(=O)N(C)C)cc1NC(=O)/C=C/c1cccs1 107%
Cc1ccccc1N(C(=O)CNC(=O)c1cccs1)C(C(=O)NC1CCCC1)c1ccncc1 (configuration not stated) 98%
O=C(CN1CCN(C2CCCCC2)CC1)Nc1ccccc1N1CCCCC1 109%
CC(C)(C)n1nnnc1C(c1ccccc1F)N1CCN(C(=O)c2ccco2)CC1 (configuration not stated) 99%
C#CCOCCOCCOCCNc1nc(N2CCN(C(=O)[C@H](Cc3ccc(O)cc3)n3cc(C(N)CC(C)C)nn3)CC2)nc(N2CCN(C(=O)[C@H](CCC(=O)O)n3cc(C(N)[C@H](C)CC)nn3)CC2)n1 (some centres not stated) 106%
CN(Cc1ccccc1)C(=O)COc1ccccc1 106%
O=C(Cc1c(F)cccc1Cl)N1CCN(C(=O)c2ccco2)CC1 99%
CCOC(=O)c1cccc(NC(=O)c2ccc(F)cc2F)c1 105%
COC(=O)c1ccc(C(=O)OC)c(NC(=S)N2CCN(c3ccc(F)cc3)CC2)c1 98%
CN1CCN(Cc2nc3cc(NC(=O)COc4ccc([N+](=O)[O-])cc4)ccc3n2C)CC1 109%
COc1ccc(C(=O)N2CCCCC2C(=O)Nc2ccc(-n3nc(C)cc3C)cc2)o1 (configuration not stated) 107%
CC(C)(C)n1nc(Cc2cccc3ccccc23)c(C#N)c1N 98%
